Of roughly 7,900 targets only a part is listed; those with a hit were picked by preference. About 0.6% of all pairs of compound and target were hits. A number with no mark means an inactive call.
The targets below were run with c1cn2cc(-c3ccc4cn[nH]c4c3)nc(Nc3ccc(N4CCOCC4)cc3)c2n1 [entospletinib] (assay: log2 fold change, soluble protein after heating vs DMSO (PISA); higher = thermal stabilisation; K562 cells, 10 uM, 30 min; active = over 0.2 and 3.5 SD of the protein, either way, in both replicates (recomputed)).
Procedure, shortened: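 Values are thermal stability changes relative to control samples and are taken from duplicates. They are stated as log2 fold changes. Before quantification by TMTpro 16plex LC-MS/MS with equalised channel sums, K562 cells at 2×10^6 cells/mL were treated with 10 μM compound for 30 min, heated in aliquots for 3 min across 48°C-58°C, pooled, extracted in PBS with 0.5% NP-40 at 4°C, and centrifuged at 21,000xg for 90 min to give the soluble supernatant.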
Chain of UniProt Q69YH5 (Q69YH5 whole entry, looked up): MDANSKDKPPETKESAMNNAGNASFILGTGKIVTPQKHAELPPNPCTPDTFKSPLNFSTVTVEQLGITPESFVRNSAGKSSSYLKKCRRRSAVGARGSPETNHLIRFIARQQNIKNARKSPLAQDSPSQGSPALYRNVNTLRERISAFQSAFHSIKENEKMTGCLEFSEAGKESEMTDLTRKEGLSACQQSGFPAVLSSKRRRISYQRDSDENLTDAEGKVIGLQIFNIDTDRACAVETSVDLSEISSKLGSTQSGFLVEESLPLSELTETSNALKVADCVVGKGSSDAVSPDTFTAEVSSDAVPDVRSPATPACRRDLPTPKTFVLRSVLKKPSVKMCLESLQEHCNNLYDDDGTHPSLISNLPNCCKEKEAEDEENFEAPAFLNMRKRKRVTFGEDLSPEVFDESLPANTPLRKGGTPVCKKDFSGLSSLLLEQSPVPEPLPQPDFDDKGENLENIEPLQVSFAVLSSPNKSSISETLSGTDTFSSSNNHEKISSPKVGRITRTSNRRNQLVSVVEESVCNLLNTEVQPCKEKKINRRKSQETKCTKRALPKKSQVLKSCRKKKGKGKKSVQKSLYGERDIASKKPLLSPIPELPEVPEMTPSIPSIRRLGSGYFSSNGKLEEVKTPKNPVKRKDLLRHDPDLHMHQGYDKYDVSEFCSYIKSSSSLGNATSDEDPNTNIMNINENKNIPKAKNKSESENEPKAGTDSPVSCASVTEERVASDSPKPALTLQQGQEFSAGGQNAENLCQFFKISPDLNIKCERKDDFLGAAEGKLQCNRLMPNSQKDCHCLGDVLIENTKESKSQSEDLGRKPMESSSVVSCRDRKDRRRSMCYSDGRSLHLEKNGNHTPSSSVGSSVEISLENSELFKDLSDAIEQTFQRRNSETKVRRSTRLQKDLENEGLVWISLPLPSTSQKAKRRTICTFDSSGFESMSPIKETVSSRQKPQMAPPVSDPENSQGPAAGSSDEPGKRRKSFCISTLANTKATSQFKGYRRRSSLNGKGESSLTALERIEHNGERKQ
Chain of UniProt Q7KZN9 (Q7KZN9 whole entry, looked up): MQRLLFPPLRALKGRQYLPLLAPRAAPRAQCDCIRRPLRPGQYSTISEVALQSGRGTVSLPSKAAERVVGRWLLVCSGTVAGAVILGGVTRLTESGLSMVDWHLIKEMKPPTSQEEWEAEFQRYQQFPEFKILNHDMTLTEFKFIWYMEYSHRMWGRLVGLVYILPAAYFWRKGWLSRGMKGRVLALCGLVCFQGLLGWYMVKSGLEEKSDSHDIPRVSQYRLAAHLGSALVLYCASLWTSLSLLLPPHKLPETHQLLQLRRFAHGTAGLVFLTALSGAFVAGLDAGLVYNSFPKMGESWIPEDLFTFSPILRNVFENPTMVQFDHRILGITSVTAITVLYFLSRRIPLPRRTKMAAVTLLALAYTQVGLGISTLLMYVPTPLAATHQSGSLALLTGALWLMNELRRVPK
Chain of UniProt Q99627 (Q99627 whole entry, looked up): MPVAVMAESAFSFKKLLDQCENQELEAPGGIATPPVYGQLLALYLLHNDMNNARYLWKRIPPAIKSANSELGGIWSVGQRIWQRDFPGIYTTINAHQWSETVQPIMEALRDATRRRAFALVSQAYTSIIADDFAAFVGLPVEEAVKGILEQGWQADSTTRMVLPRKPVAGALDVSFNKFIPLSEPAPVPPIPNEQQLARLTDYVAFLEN
Chain of UniProt Q14004 (Q14004 whole entry, looked up): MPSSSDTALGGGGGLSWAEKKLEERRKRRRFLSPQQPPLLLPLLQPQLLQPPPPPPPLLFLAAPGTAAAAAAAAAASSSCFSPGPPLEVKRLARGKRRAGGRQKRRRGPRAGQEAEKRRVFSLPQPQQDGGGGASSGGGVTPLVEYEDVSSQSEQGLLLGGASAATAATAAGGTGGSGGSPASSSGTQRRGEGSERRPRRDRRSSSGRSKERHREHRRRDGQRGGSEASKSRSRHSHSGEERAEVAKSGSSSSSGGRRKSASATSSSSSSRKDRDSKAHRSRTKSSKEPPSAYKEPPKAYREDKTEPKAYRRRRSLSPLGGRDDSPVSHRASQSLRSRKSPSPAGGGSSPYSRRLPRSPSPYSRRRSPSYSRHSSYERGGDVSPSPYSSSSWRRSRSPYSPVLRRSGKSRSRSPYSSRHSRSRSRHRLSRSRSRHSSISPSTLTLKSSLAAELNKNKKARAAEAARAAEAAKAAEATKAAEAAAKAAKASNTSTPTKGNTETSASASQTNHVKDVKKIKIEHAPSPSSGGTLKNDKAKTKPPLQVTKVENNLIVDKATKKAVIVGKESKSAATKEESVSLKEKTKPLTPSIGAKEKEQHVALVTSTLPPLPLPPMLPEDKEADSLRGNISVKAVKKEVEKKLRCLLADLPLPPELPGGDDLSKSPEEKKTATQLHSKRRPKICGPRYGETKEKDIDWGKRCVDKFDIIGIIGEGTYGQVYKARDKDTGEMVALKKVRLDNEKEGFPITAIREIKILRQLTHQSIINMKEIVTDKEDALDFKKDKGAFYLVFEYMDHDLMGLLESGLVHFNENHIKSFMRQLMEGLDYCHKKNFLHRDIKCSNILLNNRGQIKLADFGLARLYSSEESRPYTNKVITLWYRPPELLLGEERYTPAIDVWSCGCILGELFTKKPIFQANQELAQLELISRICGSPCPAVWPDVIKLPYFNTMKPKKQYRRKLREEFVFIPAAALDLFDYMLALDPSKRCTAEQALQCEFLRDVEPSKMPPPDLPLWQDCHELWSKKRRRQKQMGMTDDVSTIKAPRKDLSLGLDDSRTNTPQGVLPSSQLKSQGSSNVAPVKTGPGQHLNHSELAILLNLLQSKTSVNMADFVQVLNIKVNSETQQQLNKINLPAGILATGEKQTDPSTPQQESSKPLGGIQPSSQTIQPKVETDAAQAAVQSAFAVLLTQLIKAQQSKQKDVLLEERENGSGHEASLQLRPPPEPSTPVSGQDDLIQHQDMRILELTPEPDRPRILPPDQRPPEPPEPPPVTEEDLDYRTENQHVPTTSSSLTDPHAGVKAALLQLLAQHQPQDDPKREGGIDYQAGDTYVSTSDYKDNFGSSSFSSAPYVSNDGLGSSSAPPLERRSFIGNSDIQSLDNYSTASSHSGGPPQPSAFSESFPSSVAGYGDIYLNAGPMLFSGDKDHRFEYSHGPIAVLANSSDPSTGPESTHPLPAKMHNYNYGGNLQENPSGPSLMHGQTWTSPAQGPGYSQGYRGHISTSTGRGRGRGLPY
Chain of UniProt Q10570 (Q10570 whole entry, looked up): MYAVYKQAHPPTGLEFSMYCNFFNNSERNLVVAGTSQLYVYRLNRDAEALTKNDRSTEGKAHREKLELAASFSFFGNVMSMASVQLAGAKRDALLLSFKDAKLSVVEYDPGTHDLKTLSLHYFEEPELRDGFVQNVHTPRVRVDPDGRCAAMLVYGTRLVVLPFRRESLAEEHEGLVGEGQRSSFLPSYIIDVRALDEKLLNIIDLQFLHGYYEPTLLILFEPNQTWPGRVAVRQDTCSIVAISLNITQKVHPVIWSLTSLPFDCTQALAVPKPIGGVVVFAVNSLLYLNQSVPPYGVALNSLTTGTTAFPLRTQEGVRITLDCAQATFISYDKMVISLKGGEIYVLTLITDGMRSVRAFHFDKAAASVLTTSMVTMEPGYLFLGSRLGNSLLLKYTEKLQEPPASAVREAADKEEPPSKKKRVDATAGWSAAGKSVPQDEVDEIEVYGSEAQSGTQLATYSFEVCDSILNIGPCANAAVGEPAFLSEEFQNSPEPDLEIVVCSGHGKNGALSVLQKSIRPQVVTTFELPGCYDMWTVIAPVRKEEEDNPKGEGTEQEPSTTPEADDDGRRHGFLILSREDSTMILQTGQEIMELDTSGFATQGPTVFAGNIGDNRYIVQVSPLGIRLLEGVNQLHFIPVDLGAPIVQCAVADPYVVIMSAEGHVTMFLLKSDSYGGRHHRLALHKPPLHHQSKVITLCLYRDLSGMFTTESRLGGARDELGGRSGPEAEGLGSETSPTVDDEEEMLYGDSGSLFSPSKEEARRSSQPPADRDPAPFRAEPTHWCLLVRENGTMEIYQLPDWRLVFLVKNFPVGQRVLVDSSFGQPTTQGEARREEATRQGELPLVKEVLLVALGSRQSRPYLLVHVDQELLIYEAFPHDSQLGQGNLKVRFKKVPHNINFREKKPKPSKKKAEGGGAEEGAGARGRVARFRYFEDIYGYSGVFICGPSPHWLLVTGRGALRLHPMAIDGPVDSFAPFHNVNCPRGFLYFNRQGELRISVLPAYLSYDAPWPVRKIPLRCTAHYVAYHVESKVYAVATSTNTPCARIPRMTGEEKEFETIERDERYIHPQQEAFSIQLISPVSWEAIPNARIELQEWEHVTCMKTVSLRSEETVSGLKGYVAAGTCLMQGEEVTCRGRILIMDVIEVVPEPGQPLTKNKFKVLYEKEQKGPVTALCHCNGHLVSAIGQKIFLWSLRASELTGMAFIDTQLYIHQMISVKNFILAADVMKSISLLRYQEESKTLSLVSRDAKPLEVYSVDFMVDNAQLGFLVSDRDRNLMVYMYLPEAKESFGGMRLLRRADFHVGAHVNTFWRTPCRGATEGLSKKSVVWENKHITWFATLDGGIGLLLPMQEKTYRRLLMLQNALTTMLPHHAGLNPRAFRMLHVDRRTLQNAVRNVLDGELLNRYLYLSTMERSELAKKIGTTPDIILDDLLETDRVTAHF
Chain of UniProt P05937 (P05937 whole entry, looked up): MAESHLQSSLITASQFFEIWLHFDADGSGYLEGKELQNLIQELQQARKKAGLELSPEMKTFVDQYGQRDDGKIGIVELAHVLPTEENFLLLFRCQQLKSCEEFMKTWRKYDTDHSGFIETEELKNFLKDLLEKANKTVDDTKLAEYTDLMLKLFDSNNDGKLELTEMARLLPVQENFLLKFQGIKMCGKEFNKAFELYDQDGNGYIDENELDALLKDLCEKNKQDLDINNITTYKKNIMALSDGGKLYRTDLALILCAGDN
Chain of UniProt Q9NRR8 (Q9NRR8 whole entry, looked up): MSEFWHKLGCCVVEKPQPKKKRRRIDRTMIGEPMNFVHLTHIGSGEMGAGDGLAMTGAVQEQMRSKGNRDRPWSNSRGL
Work on CBR1 (UniProt P16152) yielded a log2 fold change of -0.019. For CNN3 (UniProt Q15417), the log2 fold change was -0.022. CDC42SE1 (UniProt Q9NRR8) gave a log2 fold change of 0.141. CDK8 (UniProt P49336) was tested, and the log2 fold change was -0.037. Target CAMK2G isoform 6 (UniProt Q13555) has a log2 fold change of 0.131. Target CNN1 (UniProt P51911) has a log2 fold change of -0.067. For CCZ1 (UniProt P86791), the log2 fold change was 0.039. Work on CPSF1 (UniProt Q10570) yielded a log2 fold change of 0.037. With CHERP (UniProt Q8IWX8) the log2 fold change was 0.026. With CLCN5 isoform 2 (UniProt P51795) the log2 fold change was -0.014. CPT1A (UniProt P50416) gave a log2 fold change of 0.019. With CHST11 (UniProt Q9NPF2) the log2 fold change was -0.1. C16orf58 (UniProt Q96GQ5) was tested, and the log2 fold change was 0.011. For COX5A (UniProt P20674), the log2 fold change was 0.132. Target CDCA2 (UniProt Q69YH5) has a log2 fold change of -0.013. Target CHAF1A (UniProt Q13111) has a log2 fold change of -0.126. Work on COMT (UniProt P21964) yielded a log2 fold change of 0.017. CHMP4C (UniProt Q96CF2) was tested, and the log2 fold change was 0.036. In the case of CDK9 isoform 2 (UniProt P50750), the log2 fold change is reported as 0.012. Work on COX15 (UniProt Q7KZN9) yielded a log2 fold change of -0.169. CNOT2 (UniProt Q9NZN8) showed a log2 fold change of -0.012. With CERS2 (UniProt Q96G23) the log2 fold change was -0.018. CASP7 isoform 3 (UniProt P55210) was tested, and the log2 fold change was 0. With CDK16 isoform 2 (UniProt Q00536) the log2 fold change was -0.022. In the case of C4A (UniProt P0C0L4), the log2 fold change is reported as 0.149. For CDK13 (UniProt Q14004), the log2 fold change was 0.065. Work on CHAMP1 (UniProt Q96JM3) yielded a log2 fold change of 0.002. CIR1 (UniProt Q86X95) was tested, and the log2 fold change was 0.024. Work on COCH (UniProt O43405) yielded a log2 fold change of -0.012. For CSNK2A1 (UniProt P68400), the log2 fold change was 0.113. CHPT1 (UniProt Q8WUD6) was tested, and the log2 fold change was 0.047. For CASP9 (UniProt P55211), the log2 fold change was -0.211. For CALB1 (UniProt P05937), the log2 fold change was -0.016. With CDAN1 (UniProt Q8IWY9) the log2 fold change was 0.023. For CEPT1 (UniProt Q9Y6K0), the log2 fold change was 0.033. In the case of CFAP58 (UniProt Q5T655), the log2 fold change is reported as -1.11 (active). COPS8 (UniProt Q99627) was tested, and the log2 fold change was 0. Target CHEK1 (UniProt O14757) has a log2 fold change of -0.057.

— the supplement of paper PMC10849652
